Assay results published in PubChem BioAssay (NCATS).
Records with an inconclusive call do not appear. Activity calls are given as the source filed them. Unless noted, calls come from the whole dose curve; as a rule, active = well fitted curve in the direction sought with a large enough effect; inconclusive = small, poorly fitted or top-dose-only effect, or another doubt; inactive = no such curve, though single readings can be large; an effect the other way counts as inactive or inconclusive.

What was measured:
[1] = tested on: Zika virus NS2B-NS3 protease; assay: Primary screen GU AMC qHTS for Zika virus inhibitors (AID 1347154); note: nearly all actives have a fitted effect of over 70% in size
How it was run: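 Fluorogenic AMC-substrate cleavage by noncovalent NS2B-NS3 protease complex (25 nM, pH 8.0 Tris buffer with Tween 20) followed for 15 minutes at room temperature (~20% conversion). Percent inhibition from ex340/em450 signal change, fitted by 4-parameter Hill equation.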

[2] = tested on: Zika virus NS2B-NS3 protease (linked construct); assay: Primary screen NINDS Rhodamine qHTS for Zika virus inhibitors (AID 1347160); note: nearly all actives have a fitted effect of over 55% in size
How it was run: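 Each compound, titrated, sat 15 min with 25 nM linked protease before 1.5 microM Rhodamine110 substrate went in. Fluorescence gain over the next 15 min, in pH 8.0 Tris with Tween 20, gave Hill-fitted curves.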

[3] = UWB1.289 Cancer Cell Toxicity qHTS against the NCATS CANVASS Library (AID 1347347); note: potency is the fitted concentration of half-maximal effect; nearly all actives have a fitted effect of over 60% in size
How it was run: (§1)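 In this cytotoxicity screen, 1000 cells per well rested 4 hours, then received compound (11 concentrations) for a 72-hour incubation; an ATP-dependent luminescent signal (CellTiter-Glo) was the endpoint.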

[4] = OV-SAHO Cancer Cell Toxicity qHTS against the NCATS CANVASS Library (AID 1347348); note: series mostly up to about 38 µM; nearly all actives have a fitted effect of over 55% in size
How it was run: as §1

[5] = U-118MG Cancer Cell Toxicity qHTS against the NCATS CANVASS Library (AID 1347351); note: series mostly up to about 38 µM
How it was run: as §1

[6] = HEK-293 Cancer Cell Toxicity qHTS against the NCATS CANVASS Library (AID 1347355); note: potency is the fitted concentration of half-maximal effect; nearly all actives have a fitted effect of over 65% in size
How it was run: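 1000 cells/well, 4 h pre-incubation 37 °C/5% CO2; 11-pnt titration; 72 h; CellTiter-Glo 15 min RT, luminescence.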

[7] = HPAF-II 24hr Apoptosis Induction qHTS against the NCATS CANVASS Library (AID 1347356)
How it was run: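 500 HPAF-II cells/well; compounds in 11-pnt qHTS; 24 h, 37 C/5% CO2; Caspase-Glo 3/7 added, 15 min RT dark; luminescence read. Doxorubicin control.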

[8] = HEK293 18hr Apoptosis Induction qHTS against the NCATS CANVASS Library (AID 1347357)
How it was run: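 Natural products applied to HEK293 for 18 hr; Caspase-Glo 3/7 readout.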

[9] = HPAF-II 12hr Apoptosis Induction qHTS against the NCATS CANVASS Library (AID 1347358)
How it was run: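 Caspase-Glo 3/7 luminescence (DEVD substrate) reports caspase activity in HPAF-II cells after 12 h compound treatment at 37 degrees C. Compounds were tested in an 11-point series. Doxorubicin served as control.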

[10] = HEK293 24hr Apoptosis Induction qHTS against the NCATS CANVASS Library (AID 1347359)
How it was run: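 Caspase-3/7 activation measured as luminescence from the DEVD-based Caspase-Glo reagent, 15 min at room temperature, following 24-hour compound treatment of HEK293 cells.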

[11] = HPAF-II 18hr Apoptosis Induction qHTS against the NCATS CANVASS Library (AID 1347360)
How it was run: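 Luminescent DEVD-substrate signal, proportional to caspase activity, is measured in HPAF-II cells after 18-hour treatment across a concentration series; doxorubicin serves as control.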

[12] = HEK293 12hr Apoptosis Induction qHTS against the NCATS CANVASS Library (AID 1347361)
How it was run: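 Luminescent caspase-3/7 signal, proportional to enzyme activity, was recorded from HEK293 cultures in DMEM + 10% FBS treated for 12 hours with titrated natural products (11 points). Doxorubicin (0.1nM - 4uM) served as control.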

[13] = tested on: NAD(P)H diaphorase (Clostridium kluyveri); assay: Diaphorse counterscreen qHTS: Assay Interference Panel against the NCATS CANVASS Library (AID 1347362)
How it was run: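 Counterscreen for coupling-enzyme interference: resorufin fluorescence from resazurin/NADH turnover, read after 5 min at room temperature. Compounds were tested over an 11-point series after 15 min dark preincubation with diaphorase in PBS-Tween.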

[14] = target: Luciferin 4-monooxygenase (Photinus pyralis) (UniProt P08659); assay: Firefly luciferase counterscreen qHTS: Assay Interference Panel against the NCATS CANVASS Library (AID 1347363); note: series mostly up to about 57 µM
How it was run: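 Luminescence inhibition readout: compounds (11-point qHTS) sat 15 min at room temperature with substrate mix (0.013 mM luciferin and ATP), then firefly luciferase was added and signal read 5 min later.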

[15] = KB-8-5-11 Cancer Cell Toxicity qHTS against the NCATS CANVASS Library (AID 1347364); note: potency is the fitted concentration of half-maximal effect; nearly all actives have a fitted effect of over 75% in size
How it was run: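 CellTiter-Glo luminescence after 72 h exposure; 500 KB-8-5-11 cells/well, DMEM/10% FBS, 37C, 5% CO2; compounds in 11-pt qHTS. Follow-up confirmation included medium with 1uM tariquidar.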

[16] = SDT Cancer Cell Toxicity qHTS against the NCATS CANVASS Library (AID 1347365); note: potency is the fitted concentration of half-maximal effect; nearly all actives have a fitted effect of over 60% in size
How it was run: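 Luminescent ATP read-out (CellTiterGlo) after 72 hr compound exposure of dog glioma SDT cells, 500 per well. Eleven-point titrations; bortezomib titration run alongside as control.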

[17] = KB-3-1 Cancer Cell Toxicity qHTS against the NCATS CANVASS Library (AID 1347366); note: potency is the fitted concentration of half-maximal effect; nearly all actives have a fitted effect of over 75% in size
How it was run: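 Cytotoxicity toward KB-3-1 cells (500/well, DMEM + 10% FBS) was scored by CellTiter-Glo luminescence following 72 hr exposure at 37C, with bortezomib titrated as control.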

[18] = G06 Cancer Cell Toxicity qHTS against the NCATS CANVASS Library (AID 1347368); note: potency is the fitted concentration of half-maximal effect; nearly all actives have a fitted effect of over 60% in size
How it was run: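 ATP luminescence (CellTiterGlo) readout of cytotoxicity. Canine G06 glioma cells, 500/well, 72 hr incubation at 37C with compounds; bortezomib titration served as control.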

[19] = MCF7 Cancer Cell Toxicity qHTS against the NCATS CANVASS Library (AID 1347369); note: series mostly up to about 46 µM
How it was run: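 This 72 hr qHTS scored MCF7 viability by CellTiterGlo luminescence, with 500 cells/well; bortezomib titration ran as control.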

[20] = qHTS for ATAD5 Antagonist screened against the NCATS CANVASS Library (AID 1347370);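 note: HEK293T cells carrying an ATAD5 luciferase reporter co-treated with 10 µM 5-fluorouridine; series mostly up to about 46 µM; nearly all actives have a fitted effect of over 65% in size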
How it was run: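 HEK293T-ATAD5 luc reporter, 2000 cells/well; 5hr attach; cpd + 10 uM 5-FUrd; 16hr 37C, 5% CO2. Readouts: CellTiter-Fluor fluorescence (1hr), then Amplite luciferase luminescence (30min RT).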

[21] = target: Nuclear receptor subfamily 1 group I member 3 (Homo sapiens) (UniProt Q14994); assay: qHTS for Constitutive Androstane Receptor (CAR) Antagonist screened against the NCATS CANVASS Library (AID 1347372); note: potency is the fitted concentration of half-maximal effect
How it was run: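 Antagonist mode: compound added alongside 50 nM CITCO to HepG2-hCAR-CYP2B6 reporter cells, 24hr at 37C. Viability by CellTiter-Fluor fluorescence, then CAR-driven luciferase by ONE-Glo luminescence.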

[22] = target: Nuclear receptor subfamily 1 group I member 3 (Homo sapiens) (UniProt Q14994); assay: qHTS for Constitutive Androstane Receptor (CAR) Agonist screened against the NCATS CANVASS Library (AID 1347373);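 note: every well also contained 1.5 µM PK11195 alongside the test compound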
How it was run: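 Luciferase read-out (ONE-Glo, 30 min RT) of CYP2B6-2.2kb promoter activity in double-stable HepG2-hCAR cells after 24hr compound exposure with 1.5uM PK11195 present; viability measured first by CellTiter-Fluor.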

[23] = qHTS for Hypoxia signaling pathway (HIF-1) agonists against the NCATS CANVASS Library (AID 1347375)
How it was run: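 Read-out: beta-lactamase FRET (CCF4-AM, ex 405, em 460 and 530 nm) after 2 h at room temperature. ME-180 cells stably carrying HRE-bla were treated 17 h at 37C with compounds in an 11-point concentration series.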

[24] = 10-beta competent E. coli microbial cell viability qHTS against the NCATS CANVASS Library (AID 1347376); note: series mostly up to about 46 µM
How it was run: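 Luminescence from BacTiter-Glo ATP detection served as the viability read-out; bacteria (0.2 OD) had been incubated overnight at 37C with pin-transferred compounds at 11 concentrations.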

[25] = DH5-alpha competent E. coli microbial cell viability qHTS against the NCATS CANVASS Library (AID 1347377); conditions: outcome: dose series up to 46.1 µM
How it was run: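 Luminescent ATP read-out (BacTiter-Glo, 20 min RT) after overnight 37C culture of DH5-alpha E. coli with compounds; daunomycin control at 0.2 nM–9.2 uM final.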

[26] = qHTS for H2AX Agonists against the NCATS CANVASS Library (AID 1347378);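 note: phospho-H2AX S139 level in CHO-K1 lysates by TR-FRET emission ratio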
How it was run: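 Signal is the 665/620 nm emission ratio from europium cryptate and d2 antibody pair, rising with S139-phosphorylated H2AX. CHO-K1 cells saw test agents for 3 hr at 37C; detection ran 24 hr at room temperature.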

[27] = qHTS for Inflammasome Signaling Inhibitors: IL-1-beta AlphaLISA screen against the NCATS CANVASS Library (AID 1347379);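 note: human THP-1 cells primed with LPS then triggered with ATP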
How it was run: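 THP-1, 1 hr compound pre-incubation, then LPS 250 ng/mL + ATP 1.25 mM (final); 16 hr total with compound; IL-1B AlphaLISA, ex 680/em 615 nm; 11-point qHTS, up to 57.5 uM final.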

[28] = qHTS for Antimalaria activity screened against the NCATS CANVASS Library (AID 1347380); note: potency is the fitted concentration of half-maximal effect; nearly all actives have a fitted effect of over 40% in size
How it was run: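 SYBR Green fluorescence (ex 485, em 535 nm) read after saponin/Triton lysis and 18 h further incubation; Dd2 asexual blood-stage parasites, 72 h compound exposure, 11-pt concentration series, 2.5% hematocrit, 0.3% parasitemia.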

[29] = Inflammasome Signaling qHTS Counterscreen: IL-1-beta AlphaLISA counterscreen against the NCATS CANVASS Library (AID 1347381);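 note: cell-free check with purified IL-1β in medium and no THP-1 cells; series mostly up to about 57 µM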
How it was run: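 Here, no cellular stimulation occurs; compounds in an 11-point series meet 4 pg purified IL-1-beta directly. Bead-based AlphaLISA detection follows (1 h acceptor/antibody, then 30 min donor, dark, room temperature), with excitation at 680 nm.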

[30] = Cytotoxicity qHTS for assessment of Hepg2 cells membrane integrity screened against the NCATS CANVASS Library (AID 1347387)
How it was run: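 LDH release read by fluorescence (560 nm ex/590 nm em) after CytoTox-ONE addition and 10 min RT; signal tracks lysed cells. HepG2, 2000 cells/well, plated overnight; compound 5 hr, 37C, 5% CO2, final 0.59 nM - 46 uM, 11 points.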

[31] = qHTS assay for small molecule disruptors of mitochondrial membrane potential screened against the NCATS CANVASS Library (AID 1347389); note: series mostly up to about 46 µM; nearly all actives have a fitted effect of over 60% in size
How it was run: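 Red/green fluorescence ratio read-out: J-aggregates ex 540/em 590 nm, monomers ex 490/em 535 nm. HepG2, 1 hr compound treatment, then 30 min Mito-MPS dye at 37C. 11-pt qHTS concentration series.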

[32] = qHTS for activators of dead-cell proteases activity screened against the NCATS CANVASS Library (AID 1347392);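 note: luminescence from protease leaking out of membrane-damaged cells cleaving impermeant substrate; rising signal means more cytotoxicity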
How it was run: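 Luminescent dead-cell protease readout (AAF-aminoluciferin, 15 min, room temperature) after 5 h compound treatment of HepG2 cells (2000/well, pre-attached 18 h). Eleven concentrations.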

[33] = Vero-766 cells viability qHTS against the NCATS CANVASS Library: Counterscreen for Zika virus inhibition assay (AID 1347394)
How it was run: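 Counterscreen for toxicity: Vero 766 cells exposed 72 h to an 11-point compound series, viability by CellTiter-Glo.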

[34] = Redox Reaction Profiling qHTS: Assay Interference Panel against the NCATS CANVASS Library (AID 1347401)
How it was run: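 Redox-cycling liability assessed as DTT-driven conversion of resazurin (5 uM, with 200 uM DTT, HEPES pH 7.3) to fluorescent resorufin. Fluorescence at 525/598 nm measured initially and after 15 min dark incubation.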

[35] = qHTS for inhibitors of Rabies Virus screened against the NCATS CANVASS Library (AID 1347402; calls by dose curve; note: series mostly up to about 46 µM)
[36] = Primary qHTS for small molecule stabilizers of the endoplasmic reticulum resident proteome: Secreted ER Calcium Modulated Protein (SERCaMP) assay (AID 1508630)
How it was run: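 The SH-SY5Y reporter protocol was run at 3 concentrations up to 38.3 uM (primary) or 11 concentrations (follow-up): 16 h compound, 100 nM thapsigargin for 4 h, then extracellular luciferase luminescence.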

Measured: Potency

Chain of Nuclear receptor subfamily 1 group I member 3 (Homo sapiens) (Q14994 whole entry, looked up): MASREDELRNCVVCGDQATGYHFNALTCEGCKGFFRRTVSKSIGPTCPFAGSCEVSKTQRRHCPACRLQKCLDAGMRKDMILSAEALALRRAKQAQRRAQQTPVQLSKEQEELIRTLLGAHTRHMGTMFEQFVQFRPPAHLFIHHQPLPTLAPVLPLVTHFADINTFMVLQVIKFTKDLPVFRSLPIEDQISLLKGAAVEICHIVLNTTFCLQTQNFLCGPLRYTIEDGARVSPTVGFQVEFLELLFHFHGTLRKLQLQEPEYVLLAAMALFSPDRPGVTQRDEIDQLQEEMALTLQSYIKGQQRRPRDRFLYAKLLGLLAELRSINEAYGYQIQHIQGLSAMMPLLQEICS
Chain of Luciferin 4-monooxygenase (Photinus pyralis) (P08659 whole entry, looked up): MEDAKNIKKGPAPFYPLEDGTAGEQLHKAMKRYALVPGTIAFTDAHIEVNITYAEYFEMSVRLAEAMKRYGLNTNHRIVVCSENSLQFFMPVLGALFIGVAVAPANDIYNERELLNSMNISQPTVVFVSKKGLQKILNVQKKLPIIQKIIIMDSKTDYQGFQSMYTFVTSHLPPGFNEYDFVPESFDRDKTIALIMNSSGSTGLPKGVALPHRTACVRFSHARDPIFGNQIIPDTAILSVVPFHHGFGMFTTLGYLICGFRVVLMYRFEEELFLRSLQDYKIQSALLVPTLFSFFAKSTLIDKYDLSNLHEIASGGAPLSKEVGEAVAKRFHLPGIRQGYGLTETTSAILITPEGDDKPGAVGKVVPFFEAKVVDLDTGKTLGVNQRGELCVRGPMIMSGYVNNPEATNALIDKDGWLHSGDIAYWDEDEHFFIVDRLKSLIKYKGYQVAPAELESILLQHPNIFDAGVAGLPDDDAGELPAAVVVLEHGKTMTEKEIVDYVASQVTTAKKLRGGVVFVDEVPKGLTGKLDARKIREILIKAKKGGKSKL

C=C1[C@@H](C)[C@H]2[C@H](Cc3ccccc3)NC(=O)[C@]23OC(=O)/C=C/[C@H](O)CCC[C@@H](C)C/C=C/[C@H]3[C@@H]1O
active: [3] 5.94 µM | [6] 9.35 µM | [15] 9.35 µM | [16] 2.64 µM | [17] 4.69 µM | [18] 2.35 µM | [21] 8.31 µM | [28] 4.2 µM | [33] 13.2 µM
inactive: all other assays above
